Consider seven compounds from PubChem BioAssay (NCI).

The structures appear in SMILES notation. The panel holds about 83,000 compounds, 20% with a hit somewhere; the sample as a whole holds those more often.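 Treatment: one concentration, 48 hours, 96-well format. Scoring: percent growth, with anything below 10 considered active.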 A number with no mark means an inactive call. Activity calls are given as the source filed them.

Some test systems named below: DU-145 prostate; K-562 leukemia; MALME-3M melanoma; MDA-MB-231 breast; RXF 393 renal; SF-268 CNS; SF-295 CNS; SF-539 CNS; UACC-257 melanoma; M14 melanoma; HCT-15 colon; HT29 colon; SNB-75 CNS; SNB-19 CNS; U251 CNS; PC-3 prostate; SK-MEL-5 melanoma; UACC-62 melanoma; LOX IMVI melanoma; SK-MEL-28 melanoma.
Holding throughout (experiment): NCI-60 one-dose screen, 48 h (100 = growth as untreated, 0 = no growth, -100 = all killed)
Holding throughout (conditions): 10 µM unless noted

As to `CN(C)CCCC1(c2ccc(F)cc2)OCc2cc(-c3cc4ccccc4s3)ccc21` (stereo not given), the growth with DU-145 prostate is 18%; in the assay with K-562 leukemia, -17.5% (active); with MALME-3M melanoma, -77.4% (active); in the assay on MDA-MB-231 breast, -42.4% (active); in the assay on RXF 393 renal it was 34.8%; in the assay on SF-268 CNS, 38.3%. Also, the growth in the assay with SF-295 CNS is 70.4%; in the assay with SF-539 CNS, -58.8% (active); in the assay with UACC-257 melanoma, -29.1% (active); in the assay on M14 melanoma, -68.7% (active); in the assay with HCT-15 colon, -49% (active); with HT29 colon it was -67.1% (active). In addition, the growth was 25.2% with SNB-75 CNS; 71.2% in the assay with SNB-19 CNS; -83% (active) with U251 CNS; 28.8% with PC-3 prostate; 60.9% in the assay on SK-MEL-5 melanoma; -62.1% (active) with UACC-62 melanoma. In addition, the growth in the assay on LOX IMVI melanoma is -93.6% (active); with SK-MEL-28 melanoma it was -87.5% (active).

With `N#Cc1ccc(O)c(C2=NCC(Cc3ccccc3)O2)c1` (stereo not given), the growth with DU-145 prostate was 55.7%; with K-562 leukemia, 26.5%; in the assay on MALME-3M melanoma, 64.3%; with MDA-MB-231 breast, 77.6%; in the assay on RXF 393 renal it was 62.4%; in the assay with SF-268 CNS it was 52.2%. Besides, the growth with SF-295 CNS was 31.2%; in the assay with SF-539 CNS it was 68.7%; in the assay with UACC-257 melanoma it was 63.6%; with M14 melanoma it was 45.4%; with HCT-15 colon, 21.2%; with HT29 colon, 72.6%. Moreover, the growth was 70.6% in the assay on SNB-75 CNS; 55.6% with SNB-19 CNS; 23.8% in the assay on U251 CNS; 35.3% with PC-3 prostate; 35.5% in the assay with SK-MEL-5 melanoma; 42% in the assay on UACC-62 melanoma. The growth with LOX IMVI melanoma is 32.6%; in the assay on SK-MEL-28 melanoma it was 80.2%.

As for `C=C(C)[C@@H]1CCC[C@]2(C(=O)N3CCN(C)CC3)CC[C@]3(C)[C@@H](CC[C@@H]4[C@@]5(C)CC/C(=N\NC(=O)c6ccncc6)C(C)(C)[C@@H]5CC[C@]43C)[C@@H]12`, the growth with DU-145 prostate is 100%; in the assay on K-562 leukemia, 17.6%; in the assay on MALME-3M melanoma, 74.1%; in the assay with MDA-MB-231 breast, 66.8%; with RXF 393 renal, 99.7%; in the assay with SF-268 CNS, 84.2%. In addition, the growth is 104% in the assay with SF-295 CNS; 104% in the assay on SF-539 CNS; 103% in the assay with UACC-257 melanoma; 74.3% in the assay with M14 melanoma; 92.1% with HCT-15 colon; 98.8% with HT29 colon. Further, the growth in the assay with SNB-75 CNS was 77.7%; in the assay on SNB-19 CNS it was 83.5%; with U251 CNS, 99.8%; with PC-3 prostate, 87%; with SK-MEL-5 melanoma it was 92.9%; in the assay with UACC-62 melanoma it was 87.4%. In addition, the growth is 89.3% with LOX IMVI melanoma and 95.5% with SK-MEL-28 melanoma.

In the case of `COc1cc(C(=O)c2c(-c3ccccc3)oc3c(OC)cccc23)cc(OC)c1OC`, the growth was 6.56% (active) in the assay with DU-145 prostate; 12.3% with K-562 leukemia; 42.2% with MALME-3M melanoma; -0.456% (active) in the assay on MDA-MB-231 breast; -3.42% (active) in the assay with RXF 393 renal; 30.1% in the assay with SF-268 CNS. Further, the growth was 2.79% (active) in the assay with SF-295 CNS; -26.1% (active) in the assay with SF-539 CNS; 71.1% in the assay on UACC-257 melanoma; 3.87% (active) in the assay with M14 melanoma; 5.88% (active) in the assay on HCT-15 colon; 8.2% (active) in the assay on HT29 colon. In addition, the growth in the assay on SNB-75 CNS is 7.41% (active); with SNB-19 CNS it was 25%; in the assay with U251 CNS it was 14.2%; in the assay with PC-3 prostate, 17.2%; with SK-MEL-5 melanoma, -42.3% (active); in the assay with UACC-62 melanoma, 30.2%. Further, the figures for the growth in the assay with LOX IMVI melanoma and in the assay with SK-MEL-28 melanoma were 12.2% and 59.9%, respectively.

Consider `CCCCCCCCCCCCCCCCCCOc1ccccc1CC(=O)NCC[N+]1(C)CCCCC1`, for which the growth is 68.7% with DU-145 prostate; 34.2% in the assay with K-562 leukemia; 44.9% in the assay with MALME-3M melanoma; 36.6% with MDA-MB-231 breast; 18.4% in the assay with RXF 393 renal; 34% in the assay on SF-268 CNS. In addition, the growth with SF-295 CNS is 90.2%; in the assay with SF-539 CNS, 84%; with UACC-257 melanoma it was 88.3%; in the assay on M14 melanoma, 68.3%; in the assay on HCT-15 colon, 95.7%; in the assay on HT29 colon it was 12.8%. Also, the growth with SNB-75 CNS was 61.4%; in the assay on SNB-19 CNS, 36.7%; in the assay with U251 CNS, 16.3%; in the assay on PC-3 prostate, 8.74% (active); with SK-MEL-5 melanoma, 82.1%; in the assay with UACC-62 melanoma, 44.6%. In addition, the growth was 53.6% in the assay on LOX IMVI melanoma and 76.2% in the assay on SK-MEL-28 melanoma.

On to `CC(=O)O[C@H]1C[C@@H]2C(C)(C)C(=O)CC[C@@]2(C)c2ccc(C(C)C)cc21`, for which the growth was 102% in the assay with DU-145 prostate; 104% with K-562 leukemia; 109% in the assay on MALME-3M melanoma; 104% in the assay with MDA-MB-231 breast; 121% in the assay on RXF 393 renal; 95.8% in the assay with SF-268 CNS. For the same compound, the growth is 100% in the assay on SF-295 CNS; 110% in the assay with SF-539 CNS; 107% in the assay on UACC-257 melanoma; 104% in the assay with M14 melanoma; 105% in the assay on HCT-15 colon; 111% with HT29 colon. Further, the growth is 100% in the assay on SNB-75 CNS; 102% with SNB-19 CNS; 97.7% in the assay with U251 CNS; 100% with PC-3 prostate; 103% in the assay on SK-MEL-5 melanoma; 101% in the assay with UACC-62 melanoma. Moreover, the growth is 105% in the assay on LOX IMVI melanoma and 121% in the assay on SK-MEL-28 melanoma.

For the compound `CCCC(CC)(C(=O)Nc1ccc2nc(C)cc(N)c2c1)C(=O)Nc1ccc2nc(C)cc(N)c2c1`, the growth in the assay on DU-145 prostate was 111%; with K-562 leukemia, 102%; in the assay with MALME-3M melanoma, 105%; with MDA-MB-231 breast, 100%; in the assay with RXF 393 renal, 117%; with SF-268 CNS it was 113%. Further, the growth was 108% with SF-295 CNS; 102% with SF-539 CNS; 99.7% in the assay with UACC-257 melanoma; 96.6% in the assay with M14 melanoma; 110% in the assay on HCT-15 colon; 99.1% with HT29 colon. The growth with SNB-75 CNS is 100%; in the assay with SNB-19 CNS it was 103%; with U251 CNS, 107%; in the assay with PC-3 prostate it was 95.8%; in the assay on SK-MEL-5 melanoma it was 99.5%; in the assay on UACC-62 melanoma, 102%. Besides, the growth is 100% with LOX IMVI melanoma and 110% in the assay on SK-MEL-28 melanoma.
